Assay results published in PubChem BioAssay (NCATS).
Records with an inconclusive call do not appear. Active and inactive are the calls of the source. Calls follow the shape of the full dose curve.
Potency is read from the fitted curve at half-maximal effect.

Experiment: Primary qHTS to identify inhibitors of SARS-CoV-2 cell entry (AID 1645846); also: nearly all actives have a fitted effect of over 45% in size
Conditions: SARS-CoV-2 pseudovirus cell entry assay, luminescence; activity change, negative = inhibition: at 57.1 µM (top of the series) unless noted
Text: Assay Provider: Wei Zheng, Ph.D.
National Center for Advancing Translational Sciences, National Institute of Health, Rockville, MD.
SARS-CoV-2 spike protein, within the viral envelope, mediates viral attachment and infection of host cells. The SARS-CoV-2 spike protein specifically binds to the host receptor ACE2 (Angiotensin-converting enzyme 2). This interaction promotes endocytosis of the viral particle, additional events lead to viral-host cell membrane fusion and release of the viral contents, allowing viral replication.
While SARS-CoV-2 requires BSL-3 facilities for live virus work, pseudotyped partices (PP) that incorporate SARS-CoV-2 spike proteins without replication elements could facilitate studies on viral entry mechanisms in a BSL-2 setting. This PP cell entry assay could also enable screening of small molecule compound libraries in BSL-2 setting to identify inhibitors of SARS-CoV-2 cell entry.
PROTOCOL TABLE (format as described by Inglese J, Shamu CE and Guy RK. 2007)
SEQUENCE No. (e.g., 1, 2, 3, etc.); […] (e.g., Cells, Incubation, Reagent, etc.); VALUE and DESCRIPTION.
1. Cells. Seed 1500 HEK293-ACE2 cells (Expi293F with stable expression of human ACE2) in 2 uL/well media (DMEM, 10% FBS, 1x L-glutamine, 1x Pen/Strep, 1 ug/ml puromycin) in white 1536-well assay plates (Greiner #782073).
2. Incubation. Incubate at 37C with 5% CO2 overnight (~16 h).
3. Compounds. Dispense 23 nL/well compounds in DMSO via pin transfer.
4. Incubation. Incubate for 1 hr at 37C 5% CO2.
5. Reagent. Dispense 2 uL/well of SARS-CoV-2-S pseudotyped particles. [a] PPs are produced with murine leukemia virus pseudotyping. [b] SARS-CoV-2-S is Wuhan-Hu-1 sequence (BEI #NR-52420) with C-terminal 19 amino acid truncation.
6. Centrifuge. […]
7. Incubation. Incubate at for 48 hr at 37C 5% CO2
8. Centrifuge. Remove supernatant with gentle centrifugation using a Blue Washer (BlueCat Bio).
9. Reagent. Dispense 4 uL/well of Bright-Glo Luciferase detection reagent (Promega #E2620).
10. Incubation. Incubate for 5 min at room temperature.
11. Detection. Read luminescence signal (Viewlux plate reader, PerkinElmer). Data was normalized with wells containing SARS-CoV-2-S PP as 100%, and wells containing bald PP (no fusion protein) as 0%.
`CC[C@@]1(O)C(=O)OCc2c1cc1n(c2=O)Cc2c-1nc1cc(F)c(C)c3c1c2[C@@H](N)CC3` showed an activity change, negative = inhibition of -94.1%.
In the case of `COC(C)(C)CCn1nc(Nc2c(C)cccc2C)c2cnc(Nc3ccc(OCCN4CCCC4)c(F)c3)nc21`, the Potency is reported as 11.2 µM (active).
`Cc1cc(Oc2ccc3nc(COc4ccc(CC5SC(=O)NC5=O)cc4)n(C)c3c2)cc(C)c1N` (stereo not given) showed an activity change, negative = inhibition of 2.59%.
`CCC(c1ccccc1)c1noc(CCN(CC)CC)n1` (stereo not given) gave an activity change, negative = inhibition of -15.7%.
`OCC(O)COc1ccc(Cl)cc1` (stereo not given) showed an activity change, negative = inhibition of -23.5% [at 171 µM].
Molecule `COc1cc(N2CCC(O)CC2)ccc1Nc1cc(Nc2ccccc2S(=O)(=O)C(C)C)c2cc[nH]c2n1` has an activity change, negative = inhibition of -27.7%.
In the case of `COC1=C2C[C@H](C)C[C@H](OC)[C@H](O)[C@@H](C)/C=C(/C)[C@H](OC(N)=O)[C@@H](OC)/C=C\C=C(\C)C(=O)NC(=CC1=O)C2=O`, the “outcome” value is reported as “inactive”.
For `NS(=O)(=O)OC[C@@H]1C[C@@H](n2ccc3c(N[C@H]4CCc5ccccc54)ncnc32)C[C@@H]1O`, the activity change, negative = inhibition was -87.9%.
With `CC1(C)CN(C(=O)c2ccc(-c3cccc4nc(NC(=O)C5CC5)nn34)cc2)C1` the activity change, negative = inhibition was -61.8%.
`C[C@]12C=CC(=O)C=C1CC[C@@H]1[C@@H]2[C@@H](O)C[C@@]2(C)[C@H]1CC[C@]2(O)C(=O)COP(=O)(O)O` gave an activity change, negative = inhibition of -19.2% [at 11.3 µM].
With `COc1ccc2c(c1)OC(C)(C)C(c1ccccc1)C2c1ccc(OCCN2CCCC2)cc1` (stereo not given) the Potency was 15.8 µM (active).
With `CC[C@@H](C(=O)[C@@H](C)[C@@H](O)[C@H](C)CCc1ccc(C)c(O)c1C(=O)O)[C@H]1O[C@](CC)([C@H]2CC[C@](O)(CC)[C@H](C)O2)C[C@@H]1C` the Potency was 5.01 µM (active).
`CCCCCCCCCC(=O)OCCN1CCN(CC/C=C2/c3ccccc3Sc3ccc(Cl)cc32)CC1` gave an activity change, negative = inhibition of -15%.
In the case of `COc1ccc2[nH]c(C(=O)N3CCC(CC(C)(C)O)CC3)cc2c1`, the “outcome” value is reported as “inactive”.
For `Nc1ncnc2c1ncn2[C@@H]1O[C@H](CO)C[C@H]1O`, the activity change, negative = inhibition was -13%.
In the case of `CN(C)CCOc1ccc(-c2nc(-c3ccc4c(c3)CC/C4=N\O)c(-c3ccncc3)[nH]2)cc1`, the Potency is reported as 12.6 µM (active).
Molecule `NC[C@@H]1O[C@H](O[C@H]2[C@H](O)[C@H](O[C@H]3[C@@H](O)[C@H](N)C[C@H](N)[C@H]3O[C@H]3O[C@H](CN)[C@H](O)[C@H](O)[C@H]3N)O[C@@H]2CO)[C@@H](N)[C@@H](O)[C@@H]1O` has an activity change, negative = inhibition of -25.4% [at 5.25 µM].
For `COc1ccc(S(=O)(=O)Nc2cc(-c3csc(C#N)c3)ccc2C)cc1`, the activity change, negative = inhibition was -92%.
For `Fc1ccc(-c2nc(-c3ccccc3F)[nH]c2-c2ccncc2)cc1`, the activity change, negative = inhibition was -6.32%.
Work on `C[C@]12CCC3[C@@H](CC[C@H]4NC(=O)C=C[C@]34C)[C@@H]1CC[C@@H]2C(=O)Nc1cc(C(F)(F)F)ccc1C(F)(F)F` (stereo not given in full) yielded an activity change, negative = inhibition of -7.71%.
`CC(C)[C@@H](CS(=O)(=O)C(C)C)N1C(=O)[C@@](C)(CC(=O)O)C[C@H](c2cccc(Cl)c2)[C@H]1c1ccc(Cl)cc1` gave an activity change, negative = inhibition of -11.9%.
For `CCCCC[C@H](O)/C=C/[C@@H]1[C@@H](C/C=C/CCCC(=O)O)[C@@H](O)C[C@H]1O`, the activity change, negative = inhibition was -6.41%.
For `CCN(CC)CCS(=O)(=O)[C@@H]1CCN2C(=O)c3coc(n3)CC(=O)C[C@H](O)/C=C(C)/C=C/CNC(=O)/C=C/[C@@H](C)[C@@H](C(C)C)OC(=O)[C@@H]12`, the activity change, negative = inhibition was -29%.
Work on `COc1ccc(S(=O)(=O)N[C@@H](CNc2nc(C)nc(N3CCC(c4ccc5c(n4)NCCC5)CC3)c2C)C(=O)O)cc1` yielded an activity change, negative = inhibition of -3.98%.
Work on `O=c1c(-c2ccc(O)cc2)coc2c([C@@H]3O[C@H](CO)[C@@H](O)[C@H](O)[C@H]3O)c(O)ccc12` yielded an activity change, negative = inhibition of -22.1%.
For `CN(C)C1CCN(C(=O)c2ccc(NC(=O)Nc3ccc(-c4nc(N5CCOCC5)nc(N5CCOCC5)n4)cc3)cc2)CC1`, the Potency was 1.58 µM (active).
`CCC(=O)NC[C@@H]1C[C@H]1c1cccc2c1CCO2` showed an activity change, negative = inhibition of -21.9%.
`O=C(/C=C/c1cccc(S(=O)(=O)Nc2ccccc2)c1)NO` showed an activity change, negative = inhibition of -13.6%.
`N#C/C(=C(/N)Sc1ccc(N)cc1)c1ccccc1C(F)(F)F` showed an activity change, negative = inhibition of -16.8%.
For `COc1ccc(C(=O)C2CCN(CC(=O)N(Cc3nc4c(c(=O)[nH]3)COCC4)CC3CC3)CC2)cc1`, the activity change, negative = inhibition was -20.6%.
In the case of `COC(=O)N1CC2(CC2)C[C@H](C(=O)NO)[C@H]1C(=O)N1CCN(c2ccccc2)CC1`, the activity change, negative = inhibition is reported as -12.3%.
For `C=C1[C@H](OC(=O)/C=C(\C)CC)C[C@@H](C(C)C)[C@@H]2[C@H]([C@@H](C)OC(C)=O)C(=O)C[C@@H]12`, the activity change, negative = inhibition was -14.8%.
With `NCc1ccccc1CC(=O)N[C@@H]1C(=O)N2C(C(=O)O)=C(CSc3nnnn3CC(=O)O)CS[C@H]12` the activity change, negative = inhibition was -25.4%.
For `CC(C)c1cc(CNc2nc(Nc3cc(C4CC4)[nH]n3)cc(N3CCN(C)CC3)n2)on1`, the Potency was 2.51 µM (active).
`CNCC(O)c1ccc(OC(=O)C(C)(C)C)c(OC(=O)C(C)(C)C)c1` (stereo not given) showed an activity change, negative = inhibition of -25.4%.
In the case of `CN(C)/C(N)=N/C(=N)N`, the outcome is reported as “inactive [setting not given]”.
For `Oc1cc(O)cc(O)c1`, the activity change, negative = inhibition was -21.2%.
In the case of `CN1CCN(C(=O)c2ccc(-c3ccc4c(C=O)c(O)ccc4c3)s2)CC1`, the “outcome” value is reported as “inactive”.

Same assay, conditions: SARS-CoV-2 pseudovirus cell entry assay, luminescence; at 27.1 µM (top of the series)
Molecule `CN(C)C(=O)c1cc2cnc(Nc3ccc(N4CCNCC4)cn3)nc2n1C1CCCC1` has an activity change, negative = inhibition of -19.2%.

Same assay, conditions: SARS-CoV-2 pseudovirus cell entry assay, luminescence; at 57.1 µM (top of the series)
Work on `CN(C)C(=O)c1cc2cnc(Nc3ccc(N4CCNCC4)cn3)nc2n1C1CCCC1` yielded an activity change, negative = inhibition of -45.9%.
